# Rab9 promoter act: activates the Rab9 promoter; AID 485297; Huh7 Rab9 promoter-luciferase reporter, luminescence, 24 h; 320,000 tested, 2.8% active; Potency, µM (titrated, usually from 9.22 µM), hits mostly activators; note: nearly all actives have a fitted effect of over 60% in size
#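 Rab9 promoter-driven luciferase in stably transfected Huh7 cells; 1500 cells/well rested 2 h, exposed to compound in DMSO for 24 h at 37 °C, 5% CO2. Luminescence read 10 min after adding luciferase reagent at ambient temperature.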
# NPC1 promoter act: activators of NPC1 promoter; Huh7 NPC1 promoter luciferase reporter, 24 h; AID 485313; Potency, µM (top dose mostly 9.22 µM), hits mostly activators; 320,000 tested, 2.4% active; note: nearly all actives have a fitted effect of over 60% in size
#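 Stably transfected Huh7 (NPC1 promoter→luciferase), 1500 cells/well in Opti-MEM + 10% FBS, 2 h settle, then compound 24 h at 37 °C. Luminescence after 10 min with Amplite reagent.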
# FLuc counter: counter-screen for miR-21 project: firefly luciferase inhibitors or activators | Potency, µM (series often up to 57.5 µM), most hits filed as inhibitors | AID 588342 | purified FLuc, Km substrates, luminescence inhibition | 360,000 tested, 6.9% active; note: nearly all actives have a fitted effect of over 55% in size
# Target sequence (P08659 whole entry, looked up): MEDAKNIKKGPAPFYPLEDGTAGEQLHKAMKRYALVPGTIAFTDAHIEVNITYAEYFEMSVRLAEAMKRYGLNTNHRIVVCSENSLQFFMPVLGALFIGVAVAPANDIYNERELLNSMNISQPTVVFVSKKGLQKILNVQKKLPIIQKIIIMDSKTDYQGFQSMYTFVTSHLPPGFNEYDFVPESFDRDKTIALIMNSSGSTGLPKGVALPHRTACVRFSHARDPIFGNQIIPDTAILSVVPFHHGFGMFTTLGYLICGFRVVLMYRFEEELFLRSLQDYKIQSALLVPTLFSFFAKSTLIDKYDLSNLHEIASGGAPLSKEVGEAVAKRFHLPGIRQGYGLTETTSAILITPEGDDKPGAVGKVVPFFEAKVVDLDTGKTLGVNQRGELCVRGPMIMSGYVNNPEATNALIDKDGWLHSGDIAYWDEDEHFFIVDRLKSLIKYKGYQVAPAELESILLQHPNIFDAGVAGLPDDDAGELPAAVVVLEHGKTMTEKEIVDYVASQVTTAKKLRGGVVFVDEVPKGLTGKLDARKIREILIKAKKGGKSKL
#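 Purified P. pyralis luciferase, 10 nM final, with Km-level 10 uM D-luciferin and 10 uM ATP in 50 mM Tris acetate pH 7.5, 10 mM Mg acetate, 0.01% Tween-20, 0.05% BSA; 6-point qHTS titration about 60 µM downward; luminescence read.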
# Luc counter: blocks Kinase-Glo luciferase, a counter-screen artifact; Q27757; Kinase-Glo luciferase, ATP luminescence, 8 min; Potency, µM (highest dose often 38.3 µM), actives largely listed as inhibitors; 200,000 tested, 0.28% active; note: nearly all actives have a fitted effect of over 60% in size
#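 Light output from Kinase-Glo luciferase with luciferin and 10 uM ATP in 50 mM imidazole pH 7.2, KCl, MgCl2, Tween 20, BSA; compound pin-delivered, 8-min ambient incubation, then luminescence read.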
# ELG1 genotoxic: inducers of genotoxicity in HEK293T ELG1-luciferase cells; HEK293T ELG1-luciferase reporter, luminescence, 16 h; Potency, µM (highest dose often 46 µM), actives largely listed as activators; 330,000 tested, 1.3% active; AID 504466; note: nearly all actives have a fitted effect of over 60% in size
#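 ELG1-luciferase HEK293T cells, 2,000/well; compound pinned in; 16 hr, 37 °C, 5% CO2; ONE-Glo, 30 min RT; luminescence on CCD imager.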
# SMN2 splice enh: increases expression of the SMN2 splice variant | HEK293 SMN2-luciferase splicing reporter, luminescence, 30-36 h | Potency, µM (highest dose often 46.1 µM), hits mostly activators | 210,000 tested, 2.8% active | AID 1458; note: nearly all actives have a fitted effect of over 55% in size
#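 HEK293 cells carry an SMN2 minigene-luciferase reporter in which exon 7 inclusion puts luciferase in frame. Cells were seeded at 2000 cells/well, attached for 10-12 hours, then exposed to compounds for 30-36 hours at 37C before ONE-Glo luminescence.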
# A number is an active result; 0 = inactive; ? = inconclusive; - = no result shown; [ ] = another dose, or the depositor's remark. Most compounds without a hit are left out; they make up all but 7.4% or so of the library. Calls come from the whole dose curve; as a rule, active = well fitted curve in the direction sought with a large enough effect; inconclusive = small, poorly fitted or top-dose-only effect, or another doubt; inactive = no such curve, though single readings can be large; an effect the other way counts as inactive or inconclusive.
SMILES,Rab9 promoter act,NPC1 promoter act,FLuc counter,Luc counter,ELG1 genotoxic,SMN2 splice enh
COc1ccc(C(=O)NCCc2nnc3ccc(SCC(=O)Nc4ccccc4)nn23)cc1,2.8µM,1.6µM,3µM,-,?,-
COc1ccc2c(c1)c1c(c(=O)n(Cc3ccccc3)c(=O)n1Cc1cccc(Cl)c1)n2C,-,-,0,-,-,-
CCn1nnc(NC(=O)c2ccc(-c3ccc(Cl)cc3)o2)n1,0,0,17µM,0,?,0
Cc1cn(C)c(CC(=O)N2CCN(c3ccccc3F)CC2)c1C(=O)O,-,-,0,-,-,-
CCCN1Cc2cccc(C(=O)Nc3ccc(C)cc3)c2C1=O,0,0,0,0,0,0
C/C(=N\NS(=O)(=O)c1ccc([N+](=O)[O-])cc1)c1ccc2c(c1)OCO2,0,0,0,-,0,-
CCn1c(SCC(N)=O)nnc1-c1ccco1,0,0,0,0,0,0
CCCS(=O)(=O)c1c(S(=O)(=O)CCC)c2cc(C(C)(C)C)ccn2c1C(=O)c1ccc(OC)c(OC)c1,-,-,0,-,-,-
Cc1oc2ccc(O)cc2c1C(=O)OC(C)C,0,0,15µM,0,0,0
Cc1ccc2c(Cl)c(C(=O)Nc3cccnc3)sc2c1,4µM,2.8µM,1.9µM,0,0,?
CCN(CC)c1ccc(C=Nc2ccc(N(C)C)cc2)c(O)c1,0,0,8.5µM,0,13µM,0
COc1ccc2c(c1)CC/C(=C/c1ccco1)C2=O,3.5µM,2.2µM,0.67µM,0,?,18µM
O=C1c2ccccc2CN2C(=O)c3ccccc3CN12,0,0,0,-,0,-
COc1ccc(C2C(C(=O)Nc3cccnc3)=C(C)Nc3nc(SCc4ccccc4)nn32)cc1 (configuration not stated),-,-,0,-,-,0
O=C(Nc1ncccn1)C1CCCCC1,0,0,0,0,0,-
NC(=O)c1cccnc1Oc1ccc(Cl)cc1Cl,0,0,0,-,0,-
O=C(Nc1ccc2ccccc2c1)c1cccnc1,1.4µM,4µM,9.5µM,0,?,?
Cn1c(=O)c2cc(S(=O)(=O)NC(Cc3ccccc3)C(=O)Nc3ccc(F)cc3)ccc2n(C)c1=O (configuration not stated),-,-,0,-,-,0
COc1cc(NC(=O)c2ccccc2)c(OC)cc1Cl,0,0,0,0,0,0
Cc1cccc(Cn2nnc3c(=O)[nH]c(C4CCN(C(=O)c5ccc(F)cc5)CC4)nc32)c1,-,-,0,-,-,0
Cc1cc(C)nc(S/C=C/C(=O)c2ccc(F)cc2)n1,0,0,1.9µM,-,0,-
CCOc1ccc2nc(N(Cc3cccnc3)C(=O)c3ccc4c(c3)OCCO4)sc2c1,-,-,13µM,-,-,-
CC(CCC(=O)O)(c1cc(Br)c(O)c(Br)c1)c1cc(Br)c(O)c(Br)c1,-,-,-,0[7.66 µM],-,0[9.22 µM]
COc1ccc(-c2nc3ccc(N4CCN(C)CC4)cc3c(=O)[nH]2)cc1,0,0,15µM,0,?,0
O=C(c1ccc(Cl)cc1)N1CCCCC(Sc2nnc(-c3ccc4c(c3)OCO4)o2)C1=O (configuration not stated),?,?,1.9µM,0,?,0
SMILES,Rab9 promoter act,NPC1 promoter act,FLuc counter,Luc counter,ELG1 genotoxic,SMN2 splice enh
C[C@@H](C1=C(CCN(C)C)Cc2ccccc21)c1ccccn1,-,-,-,0,-,-
Cc1cc(C(=O)OCC(=O)N2CCN(C(=O)c3ccco3)CC2)c(C)n1-c1ccc(F)cc1,0,0,0,0,0,0
COc1ccc(OC)c(NC(=O)c2cc3cc(C)ccc3n2C)c1,-,-,0,-,-,-
CCn1c2ccccc2c2cc(NC(=O)c3cccc(OC)c3)ccc21,?,?,17µM,0,0,?
COc1cc2c(cc1NC(=O)C(C)Sc1cccc[n+]1[O-])oc1ccccc12 (configuration not stated),?,?,?,0,0,10µM
Cc1cc(C)n(/N=C/c2ccc(O)cc2)c(=O)c1C#N,0,0,0,0,0,-
COc1ccc(-c2cn3nc(SCC(=O)NCC4CCCO4)ccc3n2)cc1 (configuration not stated),1.6µM,?,2.7µM,-,?,-
COC(=O)CC(NC(=O)c1ccc(C)cc1)c1ccccc1 (configuration not stated),0,0,3.79µM,0,0,0
Cc1cc2cc(OCc3ccccc3)ccc2n1C,3.16µM,2µM,5.36µM,-,?,-
O=C(Nc1ccc(-n2ccc(C(F)(F)F)n2)cc1)c1cccs1,3.2µM,2.8µM,11µM,-,?,-
COc1ccc2nc(NNC(=O)c3cc(=O)c4ccccc4o3)sc2c1,0,0,2.7µM,-,0,-
O=C(CSc1nccn1Cc1ccco1)Nc1cc(C(F)(F)F)ccc1Cl,-,-,0,-,-,-
O=C(O)COc1ccccc1/C=N/NC(=O)c1cc(-c2ccc(Cl)cc2)nc2ccccc12,0,0,0.953µM,-,0,-
CCCc1cc(C(=O)Nc2cccc(Cl)c2C)no1,?,?,24µM,-,18µM,-
C/C(=N\NC(=O)c1cccc(F)c1)c1cccc(NC(=O)c2ccc(F)cc2)c1,0,0,?,0,0,-
CC1CCN(S(=O)(=O)N2CCC(C(=O)NCc3ccccc3Cl)CC2)CC1,-,-,0,-,-,-
S=C(N/N=C/c1ccccc1)N1CCOCC1,0,0,24µM,0,0,0
c1ccc2cc(OCc3nc4ccccc4[nH]3)ccc2c1,2µM,2.24µM,1.9µM,0,?,2.82µM
CCc1nnc(NC(=O)c2ccc(S(C)(=O)=O)cc2)s1,0,?,21µM,-,0,-
CCCOc1ccc(C(=O)Nc2cc3nn(-c4ccc(CC)cc4)nc3cc2C)cc1,-,-,?,-,-,0
COc1ccccc1-c1nc(-c2ccncc2)no1,2µM,2µM,6.7µM,0,?,13µM
O=C(N/N=C/c1ccc2cccc(OCc3ccccc3)c2n1)c1ccc(Cl)cc1,0,0,6.7µM,0,0,0
C/C(=N\NC(=O)c1ccncc1)c1ccc(NC(=O)c2ccc(Cl)cc2)cc1,0,0,-,-,?,-
CN(C)CCCNC(=O)c1ccc(Cc2nc3ccccc3[nH]2)cc1,-,-,-,0,-,-
N#Cc1c(SCC(=O)Nc2nc3ccccc3s2)sc2c(O)cc(=O)[nH]c12,0,0,2.4µM,-,0,-
SMILES,Rab9 promoter act,NPC1 promoter act,FLuc counter,Luc counter,ELG1 genotoxic,SMN2 splice enh
CCCc1c(C)c2ccc(OCC(C)=O)cc2oc1=O,?,?,?,0,?,0
Cc1ccccc1N1C(=O)c2cc(S(N)(=O)=O)c(Cl)cc2N[C@H]1C,-,-,-,0,-,0
CC(C)(C)c1cc(NC(=O)c2ccco2)no1,0.631µM,1.78µM,5.36µM,-,1.3µM,-
CNC(=O)c1ccc(NC(=O)c2ccc3c(=O)n4c(nc3c2)CCC4)cc1,0,0,0,-,0,-
Cc1nc(NC(=O)CCl)sc1C(=O)N(C)C,0,0,0,0,0,-
COc1ccc2oc(=O)c(-c3nc(-c4cccs4)no3)cc2c1,-,-,0,-,-,-
COc1ccc(/C=C/C(=O)c2ccc(O)cc2O)cc1,-,-,-,0,-,0
CCCNC(=O)c1oc2ccc3c(c2c1C)C(O)CC(C)(C)O3 (configuration not stated),0,0,0,-,0,-
Cc1ccc(C2C(C#N)=C(N)Oc3c2sc2ccccc32)o1 (configuration not stated),0,0,13µM,0,?,0
CCOC(=O)c1ccc(NC(=O)c2noc3c2CCCC3)cc1,-,-,8.5µM,-,-,-
Cc1ccccc1Nc1c(-c2ccc(N3CCOCC3)cc2)nc2cccc(C)n12,-,-,1.3µM,-,-,0

# Screening results deposited in PubChem by National Center for Advancing Translational Sciences (NCATS).
